Holding throughout (test): protein-binding microarray (PBM); PBM: ~300 nM protein, 6 mM HEPES pH 7.8, 80 mM KCl, 0.5 mM EDTA, 0.5 mM EGTA, 6% glycerol, 35 ng/ul poly-dIdC, 1% milk, 1 h, room temperature; Ap Aiptasia and Nv Nematostella (sea anemones) / Co Capsaspora / Aq Amphimedon (sponge) / Dm Drosophila / Hu human; RHD is the Rel homology domain; high values mean tight binding
Holding throughout (conditions): dsDNA, one strand shown

Test [1] deals with T1, GST-Ap-NF-kB RHD (Exaiptasia pallida (Aiptasia), UniProt A0A913YAJ5 2-422).
T1 sequence: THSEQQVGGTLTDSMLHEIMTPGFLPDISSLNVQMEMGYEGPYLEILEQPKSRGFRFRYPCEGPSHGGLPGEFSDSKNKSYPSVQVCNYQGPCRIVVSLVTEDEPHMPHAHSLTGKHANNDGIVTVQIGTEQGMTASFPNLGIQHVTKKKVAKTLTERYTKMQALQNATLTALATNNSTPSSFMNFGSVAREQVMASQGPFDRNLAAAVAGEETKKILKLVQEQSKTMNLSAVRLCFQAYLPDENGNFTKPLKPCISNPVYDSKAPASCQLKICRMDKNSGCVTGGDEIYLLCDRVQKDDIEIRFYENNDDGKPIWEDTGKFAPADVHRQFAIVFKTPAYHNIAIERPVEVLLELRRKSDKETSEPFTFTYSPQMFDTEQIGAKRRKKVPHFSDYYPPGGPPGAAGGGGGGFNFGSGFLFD

Test [2] concerns the target T2, GST-Nv-NF-kB (Cys allele) (Nematostella vectensis, UniProt E5G601 2-411).
T2 sequence: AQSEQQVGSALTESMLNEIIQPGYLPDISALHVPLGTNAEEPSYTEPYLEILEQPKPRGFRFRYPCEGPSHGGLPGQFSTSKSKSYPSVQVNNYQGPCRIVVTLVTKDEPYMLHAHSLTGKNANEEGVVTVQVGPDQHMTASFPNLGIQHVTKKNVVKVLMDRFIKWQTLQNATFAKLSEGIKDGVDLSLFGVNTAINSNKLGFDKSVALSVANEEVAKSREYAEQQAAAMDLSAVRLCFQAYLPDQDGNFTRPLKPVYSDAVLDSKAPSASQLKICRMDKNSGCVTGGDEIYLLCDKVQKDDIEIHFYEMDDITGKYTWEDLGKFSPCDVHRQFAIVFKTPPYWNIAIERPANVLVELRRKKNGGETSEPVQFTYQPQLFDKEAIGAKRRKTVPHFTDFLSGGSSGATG

Test [3] concerns the target T3, GST-Nv-NF-kB (Ser allele) (Nematostella vectensis, UniProt A7UNT2 2-411).
T3 sequence: T2 sequence with Q21R, C66S, S207N, E215Q, V217A, E225K, A268E, D399E

Test [4] deals with T4, GST-Co-NF-kB (Capsaspora owczarzaki, UniProt F1ARL5 200-546).
T4 sequence: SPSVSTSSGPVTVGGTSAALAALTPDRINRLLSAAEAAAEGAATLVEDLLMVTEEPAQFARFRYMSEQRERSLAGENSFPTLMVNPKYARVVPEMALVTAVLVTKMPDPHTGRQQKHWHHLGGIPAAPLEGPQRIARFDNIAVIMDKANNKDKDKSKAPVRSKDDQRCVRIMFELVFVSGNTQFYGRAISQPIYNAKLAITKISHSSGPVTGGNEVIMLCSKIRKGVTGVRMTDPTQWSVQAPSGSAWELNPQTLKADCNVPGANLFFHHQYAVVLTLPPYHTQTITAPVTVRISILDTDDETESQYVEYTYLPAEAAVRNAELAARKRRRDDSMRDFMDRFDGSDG

The target in test [5] is T5, GST-Dm-Relish (Drosophila melanogaster, UniProt Q94527 99-473).
T5 sequence: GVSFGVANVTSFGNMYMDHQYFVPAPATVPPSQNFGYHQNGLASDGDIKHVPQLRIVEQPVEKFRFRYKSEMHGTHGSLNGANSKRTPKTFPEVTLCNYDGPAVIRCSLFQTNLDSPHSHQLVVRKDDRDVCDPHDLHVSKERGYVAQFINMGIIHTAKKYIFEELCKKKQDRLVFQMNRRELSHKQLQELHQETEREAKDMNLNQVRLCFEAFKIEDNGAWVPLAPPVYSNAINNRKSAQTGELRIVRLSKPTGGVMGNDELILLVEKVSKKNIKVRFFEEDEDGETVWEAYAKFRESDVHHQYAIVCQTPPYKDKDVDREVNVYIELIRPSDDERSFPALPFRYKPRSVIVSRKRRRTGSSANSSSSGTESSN

Test [6] has as its target T6, GST-Aq-NF-kB (Amphimedon queenslandica, UniProt A9Y5G7 2-389).
T6 sequence: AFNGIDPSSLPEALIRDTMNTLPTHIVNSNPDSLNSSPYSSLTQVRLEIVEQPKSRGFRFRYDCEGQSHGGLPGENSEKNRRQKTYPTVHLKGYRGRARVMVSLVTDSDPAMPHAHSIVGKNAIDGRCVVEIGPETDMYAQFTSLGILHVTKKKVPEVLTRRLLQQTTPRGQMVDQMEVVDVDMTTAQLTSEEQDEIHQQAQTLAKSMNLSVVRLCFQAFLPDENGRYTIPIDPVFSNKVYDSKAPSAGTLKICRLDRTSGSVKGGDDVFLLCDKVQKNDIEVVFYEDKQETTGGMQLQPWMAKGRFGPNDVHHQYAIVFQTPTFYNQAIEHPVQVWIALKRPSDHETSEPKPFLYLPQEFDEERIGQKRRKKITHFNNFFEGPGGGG

For test [7], the target named is GST-Hu-p50 (Homo sapiens, UniProt P19838 7-356).

Residue numbers refer to the chain shown, from its start.

Chain of GST-Hu-p50 (P19838 7-356): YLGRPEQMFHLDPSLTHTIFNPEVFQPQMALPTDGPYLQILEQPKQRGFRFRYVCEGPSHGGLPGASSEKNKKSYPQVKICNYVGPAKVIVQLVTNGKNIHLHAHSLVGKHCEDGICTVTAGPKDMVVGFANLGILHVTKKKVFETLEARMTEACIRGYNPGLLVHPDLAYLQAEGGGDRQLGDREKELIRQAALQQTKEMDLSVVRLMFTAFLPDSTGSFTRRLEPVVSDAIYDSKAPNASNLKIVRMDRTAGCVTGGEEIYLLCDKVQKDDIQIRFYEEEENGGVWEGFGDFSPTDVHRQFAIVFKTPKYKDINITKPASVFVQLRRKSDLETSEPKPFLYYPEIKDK

Turning to “CCGATTAACATCAGGGGCTTTTATGATGTTAATCGGGTCTTGATTCGCTTGACGCTGCTG”, the binding signal came out at 6.92 z-score in test [1]; 9.51 z-score in test [2]; 7.11 z-score in test [3]; 1.53 z-score in test [4]; 7.16 z-score in test [5]; 7.6 z-score in test [6]. This sequence registered a binding signal in test [7] of 6.51 z-score.
For the sequence “CCGATTAACATCAAGAAACCCCCTGATGTTAATCGGGTCTTGATTCGCTTGACGCTGCTG”, the binding signal in test [1] is 9.53 z-score; in test [2] it was 8.55 z-score; in test [3] it was 9.47 z-score; in test [4], 3.31 z-score; in test [5], 10 z-score; in test [6], 7.67 z-score. The binding signal in test [7] worked out at 7.53 z-score.
On to “CCGATTAACATCAGGATAACCCCTGATGTTAATCGGGTCTTGATTCGCTTGACGCTGCTG”, for which the binding signal came out at 4.52 z-score in test [1]; 3.22 z-score in test [2]; 1.82 z-score in test [3]; 1.72 z-score in test [4]; 2.74 z-score in test [5]; 5.12 z-score in test [6]. Further, in test [7], the binding signal amounted to 3.08 z-score.
As for “CCGATTAACATCAGGGGGTGCACTGATGTTAATCGGGTCTTGATTCGCTTGACGCTGCTG”, the binding signal in test [1] was 3.65 z-score; in test [2], 2.71 z-score; in test [3], 3.9 z-score; in test [4], 2.55 z-score; in test [5], 6.6 z-score; in test [6], 4.95 z-score. This sequence also yielded a binding signal in test [7] of 4.23 z-score.
Take “CCGATTAACATCAGAAGTTCCCCTGATGTTAATCGGGTCTTGATTCGCTTGACGCTGCTG”: the binding signal came to 7.97 z-score in test [1]; 8.26 z-score in test [2]; 8.1 z-score in test [3]; 7.36 z-score in test [4]; 8 z-score in test [5]; 7.04 z-score in test [6]. Besides, in test [7], the binding signal is 5.84 z-score.
As for “CCGATTAACATCAGGGGGGTTTATGATGTTAATCGGGTCTTGATTCGCTTGACGCTGCTG”, the binding signal in test [1] was found to be 7.17 z-score; in test [2], 5.54 z-score; in test [3] it was 6.69 z-score; in test [4] it was 4.39 z-score; in test [5] it was 8.97 z-score; in test [6], 6.15 z-score. The binding signal in test [7] amounted to 6.31 z-score.
As for “CCGATTAACATCAGGGGAGAAACTGATGTTAATCGGGTCTTGATTCGCTTGACGCTGCTG”, the binding signal in test [1] came to 4.39 z-score; in test [2] it was 4.53 z-score; in test [3], 5.55 z-score; in test [4] it was 7.07 z-score; in test [5], 5.35 z-score; in test [6], 3.64 z-score. The binding signal in test [7] was determined as 4.05 z-score.
Turning to “CCGATTAACATCAATGCCCCCCCTGATGTTAATCGGGTCTTGATTCGCTTGACGCTGCTG”, the binding signal worked out at 5.2 z-score in test [1]; 2.82 z-score in test [2]; 3.53 z-score in test [3]; 5.03 z-score in test [4]; 4.02 z-score in test [5]; 4.04 z-score in test [6]. The sequence further returned a binding signal in test [7] of 4.02 z-score.
Turning to “CCGATTAACATCAAAAGAGTCCCTGATGTTAATCGGGTCTTGATTCGCTTGACGCTGCTG”, the binding signal was 5.39 z-score in test [1]; 5.99 z-score in test [2]; 5.71 z-score in test [3]; 1.5 z-score in test [4]; 5.32 z-score in test [5]; 5.91 z-score in test [6]. The binding signal in test [7] was 4.6 z-score.
“CCGATTAACATCAACACCCCCCTTGATGTTAATCGGGTCTTGATTCGCTTGACGCTGCTG”: the binding signal in test [1] came out at 4.56 z-score; in test [2], 3.85 z-score; in test [3], 3.96 z-score; in test [4], 2.8 z-score; in test [5], 5.23 z-score; in test [6], 5.24 z-score. Also, in test [7], the binding signal is 4.37 z-score.
As for “CCGATTAACATCAGATAATTCCCTGATGTTAATCGGGTCTTGATTCGCTTGACGCTGCTG”, the binding signal was 5.7 z-score in test [1]; 7.58 z-score in test [2]; 6.02 z-score in test [3]; 4.01 z-score in test [4]; 3.74 z-score in test [5]; 7.02 z-score in test [6]. In test [7], this sequence yielded a binding signal of 4.73 z-score.
Regarding “CCGATTAACATCAGGGGAAAGACTGATGTTAATCGGGTCTTGATTCGCTTGACGCTGCTG”, the binding signal turned out to be 4.98 z-score in test [1]; 6.57 z-score in test [2]; 7.06 z-score in test [3]; 4.97 z-score in test [4]; 6.16 z-score in test [5]; 5.51 z-score in test [6]. In test [7], this sequence showed a binding signal of 4.9 z-score.

Source of the values: paper PMC5700166.
